# Experimental data: PubChem BioAssay (EPA / NIEHS)
# Calls of active or inactive are those of the source. How the source made its calls: active means hit-call score of the fitted dose curve at least 0.9, where 1 is the maximum; inactive means score below 0.9.
# Columns and labels:
# Conditions in all cases: mRNA level, 48 h; actives raise or lower the signal
# [1] = read-out: Peroxisomal acyl-coenzyme A oxidase 1 (ACOX1) gene, ACOX1 (gene 51); test: LTEA_HepaRG_ACOX1: Life Technologies and Expression Analysis (LTEA) Assay for Peroxisomal acyl-coenzyme A oxidase 1 (ACOX1) gene using HepaRG (AID 2283467)
# Outline: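 Measured by qRT-PCR against three housekeeping genes: ACOX1 transcript change in human HepaRG cells after 48 h dosing. Concentrations ran up to 100 uM in half-log steps. Curves were fitted bidirectionally relative to 0.5% DMSO.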
# [2] = read-out: Alkaline Phosphatase, Placental (ALPP) gene, ALPP (gene 250); test: LTEA_HepaRG_ALPP: Life Technologies and Expression Analysis (LTEA) Assay for Alkaline Phosphatase, Placental (ALPP) gene using HepaRG (AID 2283468);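 on AC50: differentiated human HepaRG liver cells in serum-free induction medium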
# Outline: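 HepaRG, 48 h plating then 48 h dosing, serum-free induction medium, 0.5% DMSO. 8 conc, half-log, max 100 uM, duplicates. Endpoint: ALPP transcript by qRT-PCR, housekeeping-normalized; gain or loss fitted vs DMSO.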
# [3] = read-out: Bcl-2 (BAD) gene, BAD (gene 572); test: LTEA_HepaRG_BAD: Life Technologies and Expression Analysis (LTEA) Assay for Bcl-2 (BAD) gene using HepaRG (AID 2283469)
# Outline: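 BAD transcript change, measured by qRT-PCR against three housekeeping genes and fitted in both directions relative to 0.5% DMSO, after 48 h chemical treatment of human HepaRG liver cells at concentrations up to 100 uM.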
# [4] = read-out: Bcl-2 (BAX) gene, BAX (gene 581); test: LTEA_HepaRG_BAX: Life Technologies and Expression Analysis (LTEA) Assay for Bcl-2 (BAX) gene using HepaRG (AID 2283470)
# Outline: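 HepaRG (human liver), 48 h exposure, duplicate wells. 8-pt curve, half-log from 100 uM, 0.5% DMSO. BAX transcript by TaqMan qRT-PCR; ACTB/GAPDH/POLR2A normalization; gain or loss vs DMSO baseline.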
# [5] = read-out: adenosine kinase (ADK) gene, ADK (gene 132); test: LTEA_HepaRG_ADK: Life Technologies and Expression Analysis (LTEA) Assay for adenosine kinase (ADK) gene using HepaRG (AID 2283471)
# Outline: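 ADK expression quantified by qRT-PCR, normalised to three housekeeping genes, after 48 h exposure of HepaRG cells to eight concentrations (top 100 uM, half-log steps, duplicate, 0.5% DMSO). Up- or down-regulation fitted relative to vehicle.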
# [6] = read-out: Alpha-fetoprotein (AFP) gene, AFP (gene 174); test: LTEA_HepaRG_AFP: Life Technologies and Expression Analysis (LTEA) Assay for Alpha-fetoprotein (AFP) gene using HepaRG (AID 2283472)
# Outline: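 HepaRG, single lot; 48 h post-plating -> serum-free induction medium; cpd 8-pt, 100 uM top, half-log, 0.5% DMSO, duplicate, 48 h. RNA -> qRT-PCR AFP, norm ACTB/GAPDH/POLR2A. Bidirectional fit vs DMSO.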
# BCL2L11 (gene 10018) = test: LTEA_HepaRG_BCL2L11: Life Technologies and Expression Analysis (LTEA) Assay for Bcl-2 (BCL2L11) gene using HepaRG (AID 2283473)
# Outline: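 Read-out is BCL2L11 transcript level by qRT-PCR, normalized to three housekeeping genes and fitted bidirectionally against 0.5% DMSO vehicle. HepaRG cells received chemicals for 48 h in serum-free induction medium, 100 uM down in half-log dilutions.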
# [7] = read-out: Apolipoprotein A-V (APOA5) gene, APOA5 (gene 116519); test: LTEA_HepaRG_APOA5: Life Technologies and Expression Analysis (LTEA) Assay for Apolipoprotein A-V (APOA5) gene using HepaRG (AID 2283474)
# Outline: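 Readout is APOA5 transcript level by qRT-PCR on Fluidigm dynamic arrays, normalized to three housekeeping genes. HepaRG cultures received chemicals for 48 h at up to 100 uM (half-log steps, 0.5% DMSO), with gain or loss scored relative to DMSO.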
# [8] = read-out: Apoptosis regulator Bcl-2 (Homo sapiens) (UniProt P10415); test: LTEA_HepaRG_BCL2: Life Technologies and Expression Analysis (LTEA) Assay for Bcl-2 gene using HepaRG (AID 2283475)
# Outline: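 HepaRG, plated 48 h then switched to serum-free induction medium; dosed 48 h, 8 conc. (max 100 uM, half-log steps), duplicate, 0.5% DMSO. Lysis in RLT, RNA isolated, TaqMan qRT-PCR for BCL2; ACTB/GAPDH/POLR2A normalisation; bidirectional fit vs DMSO.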
# [9] = read-out: Bcl-2 (BID) gene, BID (gene 637); test: LTEA_HepaRG_BID: Life Technologies and Expression Analysis (LTEA) Assay for Bcl-2 (BID) gene using HepaRG (AID 2283476)
# Outline: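 Transcript levels of BID, measured by qRT-PCR and normalized to three housekeeping genes, were fitted bidirectionally against DMSO controls. Cells were HepaRG, dosed 48 h at up to 100 uM.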
# Caspase-3 (Homo sapiens) = Caspase-3 (Homo sapiens) (UniProt P42574); test: LTEA_HepaRG_CASP3: Life Technologies and Expression Analysis (LTEA) Assay for cysteine-aspartic acid protease (CASP3) using HepaRG (AID 2283477)
# Caspase-3 (Homo sapiens), sequence (P42574 whole entry, looked up): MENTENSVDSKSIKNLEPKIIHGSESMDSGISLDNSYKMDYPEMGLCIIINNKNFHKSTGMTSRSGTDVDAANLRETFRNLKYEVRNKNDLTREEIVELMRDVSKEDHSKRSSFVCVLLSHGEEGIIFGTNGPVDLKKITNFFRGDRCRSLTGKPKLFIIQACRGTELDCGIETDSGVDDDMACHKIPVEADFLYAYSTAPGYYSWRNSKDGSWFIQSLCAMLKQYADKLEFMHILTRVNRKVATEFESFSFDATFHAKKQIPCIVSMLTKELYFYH
# Outline: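 Read-out is CASP3 mRNA level by TaqMan qRT-PCR in human HepaRG cells after 48 h chemical exposure. Eight half-log concentrations topping at 100 uM were tested in 0.5% DMSO; gain or loss was fitted relative to DMSO.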
# [10] = read-out: Cytochrome P450 (CYP24A1), CYP24A1 (gene 1591); test: LTEA_HepaRG_CYP24A1: Life Technologies and Expression Analysis (LTEA) Assay for Cytochrome P450 (CYP24A1) using HepaRG (AID 2283478)
# Outline: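 HepaRG, 48 h chemical exposure, 8-pt half-log CRC from 100 uM, 0.5% DMSO vehicle, duplicates. Endpoint: CYP24A1 mRNA by Fluidigm TaqMan qRT-PCR, normalized ACTB/GAPDH/POLR2A; gain/loss fit vs DMSO.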
# [11] = read-out: Cytochrome P450 (CYP1A2), CYP1A2 (gene 1544); test: LTEA_HepaRG_CYP1A2: Life Technologies and Expression Analysis (LTEA) Assay for Cytochrome P450 (CYP1A2) using HepaRG (AID 2283479)
# Outline: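 CYP1A2 transcript induction or loss, quantified by Fluidigm qRT-PCR against three housekeeping genes, was fitted bidirectionally against 0.5% DMSO controls. Human HepaRG cells received eight half-log concentrations from 100 uM over 48 h.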
# [12] = read-out: cysteine-aspartic acid protease (CASP8), CASP8 (gene 841); test: LTEA_HepaRG_CASP8: Life Technologies and Expression Analysis (LTEA) Assay for cysteine-aspartic acid protease (CASP8) using HepaRG (AID 2283480)
# Outline: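 HepaRG, 48 h exposure, duplicate wells; 8 conc, half-log from 100 uM, 0.5% DMSO. Serum-free induction medium. CASP8 mRNA by TaqMan qRT-PCR, norm. ACTB/GAPDH/POLR2A; gain/loss fitted vs DMSO.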
# [13] = read-out: Cytochrome P450 (CYP2B6), CYP2B6 (gene 1555); test: LTEA_HepaRG_CYP2B6: Life Technologies and Expression Analysis (LTEA) Assay for Cytochrome P450 (CYP2B6) using HepaRG (AID 2283481)
# Outline: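 HepaRG cells plated 48 h, switched to serum-free induction medium, then dosed 48 h (8 points, half-log from 100 uM, 0.5% DMSO). RNA isolated; CYP2B6 expression measured by qRT-PCR; gain or loss fitted relative to DMSO.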
# [14] = read-out: Cytochrome P450 2C19 (Homo sapiens) (UniProt P33261); test: LTEA_HepaRG_CYP2C19: Life Technologies and Expression Analysis (LTEA) Assay for CYP2C19 using HepaRG (AID 2283482)
# Outline: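 Transcript levels of CYP2C19 were quantified by qRT-PCR after HepaRG cells were treated for 48 hours with test chemicals up to 100 uM (eight half-log concentrations, 0.5% DMSO vehicle). Gain or loss of signal was fitted relative to DMSO.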
# CYP2C8 (gene 1558) = test: LTEA_HepaRG_CYP2C8: Life Technologies and Expression Analysis (LTEA) Assay for CYP2C8 using HepaRG (AID 2283483)
# Outline: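 CYP2C8 mRNA induction or loss, by qRT-PCR normalized to ACTB/GAPDH/POLR2A, is read in HepaRG cells after 48 h treatment. Concentrations run from 100 uM down in half-log dilutions, with 0.5% DMSO as vehicle and baseline.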
# CYP2C9 (gene 1559) = test: LTEA_HepaRG_CYP2C9: Life Technologies and Expression Analysis (LTEA) Assay for CYP2C9 using HepaRG (AID 2283484)
# Outline: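 Cells plated 48 h, switched to serum-free induction medium, then treated in duplicate for 48 h at eight concentrations (max 100 uM, 0.5% DMSO). RNA then analysed by qRT-PCR for CYP2C9; curves fitted in both directions relative to DMSO.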
# CYP2E1 (gene 1571) = test: LTEA_HepaRG_CYP2E1: Life Technologies and Expression Analysis (LTEA) Assay for CYP2E1 using HepaRG (AID 2283485)
# Outline: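 Human liver line HepaRG, plated 48 h, then serum-free induction medium + chemical x 48 h; 8-pt CRC from 100 uM, half-log, 0.5% DMSO, n=2. Readout: CYP2E1 mRNA qRT-PCR vs ACTB/GAPDH/POLR2A; bidirectional fit vs DMSO.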
# CYP4A11 (gene 1579) = test: LTEA_HepaRG_CYP4A11: Life Technologies and Expression Analysis (LTEA) Assay for CYP4A11 using HepaRG (AID 2283486)
# Outline: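 HepaRG, 48 h chem exposure, 8 conc (100 uM top, half-log), 0.5% DMSO vehicle; qRT-PCR readout, housekeeping-gene normalized; bidirectional curve fit vs DMSO baseline.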
# Apoptosis regulator Bcl-2 (Homo sapiens), sequence (P10415 whole entry, looked up): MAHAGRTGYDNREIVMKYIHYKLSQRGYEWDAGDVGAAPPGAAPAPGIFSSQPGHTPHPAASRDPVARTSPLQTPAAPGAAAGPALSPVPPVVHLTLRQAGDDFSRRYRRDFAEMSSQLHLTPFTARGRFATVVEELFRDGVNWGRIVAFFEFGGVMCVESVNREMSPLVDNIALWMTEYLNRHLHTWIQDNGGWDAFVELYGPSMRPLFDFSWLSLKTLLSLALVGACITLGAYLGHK
# Cytochrome P450 2C19 (Homo sapiens), sequence (P33261 whole entry, looked up): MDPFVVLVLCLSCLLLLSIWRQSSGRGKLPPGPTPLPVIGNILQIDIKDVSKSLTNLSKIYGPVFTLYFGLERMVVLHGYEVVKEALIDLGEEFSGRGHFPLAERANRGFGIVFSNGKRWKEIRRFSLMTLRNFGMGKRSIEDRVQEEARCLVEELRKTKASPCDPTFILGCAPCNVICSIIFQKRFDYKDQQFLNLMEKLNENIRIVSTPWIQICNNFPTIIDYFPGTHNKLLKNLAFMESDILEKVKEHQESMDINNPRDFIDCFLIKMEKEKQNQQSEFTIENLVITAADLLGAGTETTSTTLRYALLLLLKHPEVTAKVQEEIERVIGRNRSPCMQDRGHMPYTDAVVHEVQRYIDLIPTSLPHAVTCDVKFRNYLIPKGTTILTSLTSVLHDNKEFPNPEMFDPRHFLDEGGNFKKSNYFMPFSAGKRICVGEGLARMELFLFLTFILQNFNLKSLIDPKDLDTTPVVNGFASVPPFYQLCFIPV
smiles,measurement,setting,value
CCCCOC(=O)[C@@H](C)Oc1ccc(Oc2ccc(C#N)cc2F)cc1,AC50,[1],39.7 µM (active)
same,outcome,[2],inactive
same,outcome,[3],inactive
same,outcome,[4],inactive
same,outcome,[5],inactive
same,outcome,[6],inactive
same,outcome,BCL2L11 (gene 10018),inactive
same,outcome,[7],inactive
same,outcome,[8],inactive
same,outcome,[9],inactive
same,outcome,Caspase-3 (Homo sapiens),inactive
same,outcome,[10],inactive
same,AC50,[11],38.5 µM (active)
same,outcome,[12],inactive
same,outcome,[13],inactive
same,outcome,[14],inactive
same,outcome,CYP2C8 (gene 1558),inactive
same,outcome,CYP2C9 (gene 1559),inactive
same,outcome,CYP2E1 (gene 1571),inactive
same,AC50,CYP4A11 (gene 1579),32.4 µM (active)
FC(F)C(F)(F)OCC(Cn1cncn1)c1ccc(Cl)cc1Cl (centres undefined),AC50,[1],53.6 µM (active)
same,AC50,[2],55 µM (active)
same,outcome,[3],inactive
same,AC50,[4],32.3 µM (active)
same,outcome,[5],inactive
same,AC50,[6],20.2 µM (active)
same,outcome,BCL2L11 (gene 10018),inactive
same,AC50,[7],35.6 µM (active)
same,AC50,[8],30.2 µM (active)
same,outcome,[9],inactive
same,AC50,Caspase-3 (Homo sapiens),82 µM (active)
same,outcome,[10],inactive
same,AC50,[11],28.6 µM (active)
same,outcome,[12],inactive
same,AC50,[13],31.7 µM (active)
same,AC50,[14],34.8 µM (active)
same,AC50,CYP2C8 (gene 1558),24.6 µM (active)
same,AC50,CYP2C9 (gene 1559),38.1 µM (active)
same,AC50,CYP2E1 (gene 1571),16.1 µM (active)
same,AC50,CYP4A11 (gene 1579),28.8 µM (active)
CC(C)=CC1C(C(=O)OCN2C(=O)C3=C(CCCC3)C2=O)C1(C)C (centres undefined),outcome,[1],inactive
same,outcome,[2],inactive
same,outcome,[3],inactive
same,outcome,[4],inactive
same,outcome,[5],inactive
same,outcome,[6],inactive
same,outcome,BCL2L11 (gene 10018),inactive
same,outcome,[7],inactive
same,outcome,[8],inactive
same,outcome,[9],inactive
same,outcome,Caspase-3 (Homo sapiens),inactive
same,outcome,[10],inactive
same,AC50,[11],31.5 µM (active)
same,outcome,[12],inactive
same,AC50,[13],50 µM (active)
same,outcome,CYP2C8 (gene 1558),inactive
same,outcome,CYP2C9 (gene 1559),inactive
same,outcome,CYP2E1 (gene 1571),inactive
same,outcome,CYP4A11 (gene 1579),inactive
